Screening results from PubChem BioAssay.
RN4220 kill: S. aureus RN4220 growth inhibition; 330,000 tested, 0.33% active; OD600, 16 h; inhibition, % (concentration not given with the values); in the data active means inhibition above about 85%;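 further: plate controls were untreated cells for no effect and reference antibiotic for full effect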
ugtP null kill: growth inhibition of S. aureus ugtP deletion strain; S. aureus RN4220 ugtP deletion, OD600 growth, 16 h; growth inhibition, % (test concentration not listed); 330,000 tested, 0.54% active; in the data active means growth inhibition above about 68%;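 further: plate controls were untreated wells for no effect and antibiotic for full effect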
BJeLR lethal: BJeLR cell viability loss | BJeLR (HRASV12) viability, CellTiter-Glo ATP luminescence, 48 h | inhibition, % (concentration not given with the values) | 300,000 tested, 0.17% active | AID 1554; in the data active means inhibition above about 50%
PrPC surface inh: inhibitors of human cell surface prion protein PrPC. P04156. inhibition, % at 13.8 µM. TR-FRET read-out. 370,000 tested, 0.43% active. AID 720596; in the data active means inhibition above about 24%; further: 0% = median of the test wells and 100% = reference compound wells
3CLpro inhibitor: SARS-CoV 3CLpro protease inhibition. recombinant SARS-CoV 3CLpro, quenched FRET peptide cleavage. inhibition, % at 6 µM. 290,000 tested, 0.14% active; in the data active means inhibition above about 12%
DUSP3 inh: blocks human VHR1 dual specificity phosphatase; P51452; recombinant VHR phosphatase, pNPP absorbance; inhibition, % at 13.3 µM; 290,000 tested, 0.52% active; AID 1654; in the data active means inhibition above about 50%
Target sequence (P51452 whole entry, looked up): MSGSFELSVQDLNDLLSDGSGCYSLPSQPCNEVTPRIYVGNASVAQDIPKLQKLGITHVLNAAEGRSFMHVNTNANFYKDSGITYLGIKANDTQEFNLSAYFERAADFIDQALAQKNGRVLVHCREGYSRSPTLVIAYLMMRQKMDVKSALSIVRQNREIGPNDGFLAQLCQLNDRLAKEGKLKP
* = called active by the depositor; x = not tested or not shown; + = active, no number. Most compounds without a hit are left out; they make up all but 1.4% or so of the library.

SMILES | RN4220 kill | ugtP null kill | BJeLR lethal | PrPC surface inh | 3CLpro inhibitor | DUSP3 inh
O=C(c1cccc(-c2ccccc2)c1)N1CC[C@@H](N2CCC(O)CC2)[C@H](O)C1 | x | x | -1 | -7 | -6 | 51*
CCc1ccc(OCC(O)CN2CCC(CN3C(=O)c4cccc5cccc(c45)C3=O)CC2)cc1 (centres undefined) | 80 | 85* | 19 | -22 | -5 | 8
O=C(C1=CC(c2csc3ccccc23)CC(OCc2ccc(CO)cc2)O1)N1CCN(Cc2ccc3c(c2)OCO3)CC1 (centres undefined) | 3 | 9 | x | x | x | x
Cn1c(=O)c2c(nc(C=Cc3cccc(Cl)c3)n2C)n(C)c1=O | 7 | -9 | x | x | x | x
COc1ccc(/C=C(/C(=O)c2cccs2)N2C=CC=CC2=C(C#N)C#N)cc1 | 2 | 3 | -8 | -20 | -1 | 26
CC(=O)c1cccc(OCc2cc(C(=O)N(C)C(C)c3ccccn3)no2)c1 (centres undefined) | 3 | 3 | -5 | -3 | 0 | 18
COc1ccc(Cl)cc1N(CC(=O)Nc1ccccc1C(=O)N1CCCC1)S(C)(=O)=O | 4 | 5 | -10 | -3 | 3 | 58*
CC1CCc2cc(F)cc3c(=O)c(C(=O)O)cn1c23 (centres undefined) | 97* | 99* | 1 | 3 | -4 | -18
C=C1C(=O)C23CCC4C(C)(C(=O)OC)CCCC4(C)C2CCC1(O)C3 (centres undefined) | x | x | x | 86* | x | x
CCOC1OC(C(=O)N2CCN(C)CC2)=CC(c2ccc(C(F)(F)F)cc2)C1CCCO (centres undefined) | 4 | -1 | x | x | x | x
CCCC(=O)N1CCN(c2ccc(NC(=S)NC(=O)c3cccc(C)c3)cc2)CC1 | 94 | + | 5 | 4 | 1 | 13
CC(=NNc1cc(-c2ccccc2)nc(-c2ccccc2)n1)c1ccc(O)c(C)c1 | 98* | 99* | x | x | x | x
CCn1c(C(=O)O)c(CC(=O)Nc2ccc(Br)cc2C)c2ccccc21 | 11 | 3 | 7 | 5 | 5 | 57*
CCCCCN=C(N)NN=Cc1c[nH]c2ccc(OC)cc12 | 3 | -31 | x | x | x | x
COc1cc2cnc(-c3ccccc3)c(-c3ccc(C(F)(F)F)cc3)c2cc1OC | 100* | 101* | x | 1 | x | x
Cc1cc(/C=c2\sc3nc4ccccc4n3c2=O)c(C)n1-c1ccc(C(=O)O)cc1 | x | x | 1 | -7 | 1 | 22
C#CCn1cc(C=NNc2nc3ccccc3[nH]2)c2ccccc21 | -5 | -18 | x | x | x | x
CC[n+]1c(/C=C/Nc2ccccc2)sc2ccccc21 | 8 | -7 | 11 | -7 | 5 | 6
N#CC1=C(c2ccccc2)/C(=C/c2ccccc2)OC1=O | x | x | 11 | 0 | 4 | 22
CCC1=Nc2cc(C(=O)NCCN3CCOCC3)ccc2Sc2ccc(C)cc21 | 2 | -2 | 10 | 5 | -3 | 2
Cc1csc(NC(=O)C=Cc2ccc(C)o2)n1 | 3 | -5 | x | x | x | x
CCCCN1CCC2C=CCC(C(=O)Nc3nccs3)C2C1=O (centres undefined) | 7 | 0 | x | x | x | x
O=C(CCCN1C(=O)c2cccc3cccc(c23)C1=O)NCc1cccnc1 | 9 | 5 | -14 | -38 | 1 | 8
NC(N)=NS(=O)(=O)c1ccc(NC(=S)NC(=O)/C=C/c2ccccc2)cc1 | 3 | 5 | -4 | -5 | -2 | 23
CCOc1ccc(S(=O)(=O)N2CCN(c3ccccn3)CC2)cc1 | 4 | 9 | 0 | -2 | -3 | 56*
SMILES | RN4220 kill | ugtP null kill | BJeLR lethal | PrPC surface inh | 3CLpro inhibitor | DUSP3 inh
Cn1nc(C(F)(F)F)c(C=NOCc2c(Cl)cccc2Cl)c1Cl | 4 | 93* | x | x | x | x
O=C(NC(=S)Nc1ccc(S(=O)(=O)Nc2nccs2)cc1)c1ccc(F)c(F)c1 | 14 | 97* | -6 | 7 | 7 | -10
Cc1ccc(NC(=O)Nc2cccnc2)cc1Cl | -6 | -6 | -3 | 0 | 21* | 10
C#CCOCCOCCOCCNc1nc(N2CCN(C(=O)C(CCCCN)n3cc(CCC(=O)O)nn3)CC2)nc(N2CCN(C(=O)C(C(C)CC)n3cc(CCCCN)nn3)CC2)n1 (centres undefined) | 5 | -2 | x | x | x | x
CCC1CCCCN1CCCNC(=O)CCC(=O)N1CC(C)Oc2ccccc21 (centres undefined) | 3 | 1 | 13 | -4 | -2 | 53*
CCOc1ccc(C(c2nnnn2C(C)(C)C)N2CCN(C(=O)c3ccco3)CC2)cc1 (centres undefined) | 6 | 14 | -4 | -6 | 1 | 59*
O=C(CN1C(=O)C2C3C=CC(C4CC34)C2C1=O)Nc1cccc2ncccc12 (centres undefined) | 2 | 0 | -3 | -7 | 7 | 53*
COc1ccc2c(c1)C1C(CO2)C(c2ccccc2)[C@]2(C)C(=O)Nc3cc(Cl)ccc3C(=O)N12 (some centres undefined) | -10 | 8 | x | x | x | x
COc1ccc(/C=C2\CN(Cc3ccccc3)C/C(=C\c3ccc(OC)c(O)c3)C2=O)cc1O | x | x | 69* | -8 | -5 | 16
CCOC(=O)c1ccc(N2C(=O)C(c3ccccc3)C2c2ccccc2)cc1 (centres undefined) | -5 | -1 | x | x | x | x
CCn1cc(C(=O)O)c(=O)c2cnc(N3CCN(C(=S)NC(=O)c4ccccc4Cl)CC3)nc21 | 99* | 94* | 14 | x | -3 | 13
O=C(O)C1CCCC2CN3CCc4c([nH]c5ccccc45)C3C(O)C21 (centres undefined) | 17 | 2 | 24 | -4 | -3 | 56*
CCOC(=O)Nc1ccc2nc3n(c(=O)c2c1)CCCCC3 | 14 | 3 | x | 7 | 3 | 12
CCN(CC)S(=O)(=O)c1ccc(NC(=S)NC(=O)C(C)C)cc1 | -6 | 32 | -20 | 6 | 3 | -10
COc1ccc(CN2CCC(=O)N(C(CO)CC(C)C)CC2)cc1OC (centres undefined) | 3 | -4 | x | x | x | x
CCN1C(=O)N(CC)C(=O)C2(Cc3ccccc3N3CCN(c4ccccc4)CC32)C1=O (centres undefined) | 3 | 89* | -1 | 7 | 1 | 5
OCC1OC(OCC2OC(OCC3OC(O[C@]4(CO)OC(CO)C(O)C4O)C(O)C(O)C3O)C(O)C(O)C2O)C(O)C(O)C1O (some centres undefined) | 1 | 0 | x | x | x | x
Cc1cc(C(=O)Nc2ccc3c(c2)OCO3)no1 | 1 | -1 | -12 | 11 | -2 | -11
COC(=O)[C@@]12CCCCN1C(c1ccc(-c3ccccc3)c(OC)c1)C1C(=O)N(C)C(=O)C12 (some centres undefined) | 8 | 10 | x | x | x | x
COc1ccc(-c2cc(-c3nc4ccccn4c3NCc3ccccc3)ccc2OC)cc1 | x | x | x | 85* | x | x
O=C(Oc1ccccc1)c1cc2ccccc2o1 | 2 | 101* | -2 | 4 | 0 | 10
CN1CC[C@]23c4ccccc4NC1[C@]21CCN(C)C3Nc2ccccc21 | 10 | 2 | x | x | x | x
